The values below come from PubChem BioAssay (EPA / NIEHS).

SMILES strings stand for the structures. Activity calls are given as the source filed them. Rule for the calls: active = hit-call score of the fitted dose curve at least 0.9, where 1 is the maximum; inactive = score below 0.9.

Read-out in this assay: solute carrier (SLC22A6), SLC22A6 (gene 9356)
Nature of the assay: LTEA_HepaRG_SLC22A6: Life Technologies and Expression Analysis (LTEA) Assay for solute carrier (SLC22A6) using HepaRG (AID 2283653). Conditions: mRNA level, 48 h; actives raise or lower the signal. The protocol: LTEA_HepaRG is a cell based, multiplexed-readout assay that uses HepaRG, a human liver cell line, with measurements taken at 48 hours after chemical dosing on a 96-well plate.LTEA_HepaRG_SLC22A6 is one of 102 assay component(s) measured in the LTEA HepaRG cell culture assay. It is a marker of NR mediated transport.Data from the assay component LTEA_HepaRG_SLC22A6 was analyzed into 1 endpoint. This assay endpoint, LTEA_HepaRG_SLC22A6, was analyzed with bidirectional fitting relative to DMSO as the negative control and baseline of activity. Using a type of inducible reporter, measures of mRNA induction for gain or loss-of-signal activity can be used to understand regulation of transcription factor activity. To generalize the intended target to other relatable targets, this assay endpoint is annotated to the transporter intended target family, where the subfamily is organic anion transporter.
A total of 1060 chemcials from the ToxCast library were tested in eight-point concentration-response experiments. Cell culture and cytotoxicity assays were conducted at Thermo Fisher Scientific's Custom Services facility (Madison, WI). A single lot of human HepaRG cells (Thermo Fisher Scientific, Frederick, MD) was used for the cell culture experiments. 96-well format collagen type I coated plates of human HepaRG cells were prepared using established methods. Briefly, cryopreserved HepaRG cells were thawed, plated at a density of approximately 100,000 cells/well in HepaRG Thaw, Plate, and General Purpose media (HPRG770, Thermo Fisher Scientific), and incubated for 48 hours. 0.5% DMSO was selected as vehicle control to balance the requisite need of DMSO in HepaRG cultures to maintain differentiation (for example, baseline metabolism, proportions of hepatocytes vs. cholangiocytes), while enabling further hepatic receptor pathway activation (for example, PXR and CAR) in response to chemical exposure. 48 hours after plating, the culture medium was replaced with HepaRG Serum-Free Incudtion Media. Cells were exposed to each test chemical in duplicate and maintained in CO2 incubators for another 48 hours. Chemical plates were thawed to room temperature and 200x concentrations of treatment groups were prepared. 8-point conentration-reponse curves were made with the highest exposure at 100 uM, followed by half-log dilutions, all in 0.5% DMSO. Each test plate contained variouse controls, induction positive controls (1mM phenobarbital), cytotoxicity positive controls ([…] aflatoxin B1), vehicle controls (0.5% DMSO), and total lysis controls (0.5% DMSO). Cell morphology images were taken using an Essen IncuCyte FLR automated microscope, with six 96-well plates imaged in about 24 minutes. Images were captured and exported and JPEG files. Spent culture media was transfered to black-well plates for the LDH assay, and remaining media was sorted at -80 C for later use. Cells were treated with RLT buffer and frozen until shipped for gene expression analysis. Total RNA was isolated from the cell suspension in 75 uL of Buffer RLT (Qiagen, Germantown, MD 20874) by Quintiles/Expression Analysis (Durham, NC) using a custom isolation procedure. Total RNA from each plate well was transferred to a preamplification plate. Fluidigm's 96.96 Dynamic ArrayTM (Fluidigm, Amsterdam, the Netherlands) technology was used for gene expression analyses by quantitative reverse transcription polymerase chain reaction (qRT-PCR, performed by Quintiles/Expression Analysis, Durham, NC)89. Standard TaqManTM Assays (Applied Biosystems/ThermoFisher Scientific, Foster City, CA) were used to assess the expression of 93 genes selected based on their selectivity and sensitivity to important hepatic receptors known to be modulated by environmental chemicals; importance in human hepatocyte functionality; and hepatotoxicity. […]
As for `CCc1cccc(CC)c1N(COC)C(=O)CCl`, the outcome was inactive.
As to `CCCCN(CC)c1c([N+](=O)[O-])cc(C(F)(F)F)cc1[N+](=O)[O-]`, the molecule was classed as inactive.
On to `CCOC(=O)CC(SP(=O)(OC)OC)C(=O)OCC` (stereo not given), for which the result was inactive.
The result for `CC[C@H](C)[C@H]1O[C@]2(C=C[C@@H]1C)C[C@@H]1C[C@@H](C/C=C(\C)[C@@H](O[C@H]3C[C@H](OC)[C@@H](O[C@H]4C[C@H](OC)[C@@H](NC)[C@H](C)O4)[C@H](C)O3)[C@@H](C)/C=C/C=C3\CO[C@@H]4[C@H](O)C(C)=C[C@@H](C(=O)O1)[C@]34O)O2` reads “inactive”; that for `CSc1nc(NC(C)C)nc(NC(C)C)n1`, “inactive”; that for `CC(COc1ccc(Oc2ccccc2)cc1)Oc1ccccn1` (stereo not given), “inactive”.
For `CC1(C(=O)Nc2ccc(O)c(Cl)c2Cl)CCCCC1`, the result was inactive.
Consider `CCOP(=S)(OCC)Oc1ccc2c(C)c(Cl)c(=O)oc2c1`, for which the call was inactive.
`CCOP(=S)(Oc1cnc(C(C)(C)C)nc1)OC(C)C` (stereo not given): the outcome was inactive.
As to `CNC(=O)Oc1cccc2c1OC(C)(C)O2`, the molecule was called inactive.
